# Assay results reported in the supplement of paper PMC9844399.
# Counter-ions that a name gives are not always drawn. A number with no mark means an inactive call.
# Tested on: HeLa
# Assay: MALAT1 nuclear FISH intensity, robust Z-score vs DMSO; higher = more nuclear MALAT1 lncRNA, active = -3 or less
# Settings: 10 µM; 6 h
# 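Also: High-content confocal imaging of branched-DNA amplified FISH in 384-well plates, Hoechst-defined nuclei, score is well value minus plate DMSO median over DMSO robust SD, four wells per compound.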
row,Compound,MALAT1 nuclear FISH intensity
1,CN(Cc1ccc(C(C)(C)C)cc1)Cc1cccc2ccccc12,0.581
2,C[C@H]1[C@H](NC(=O)/C(=N\OC(C)(C)C(=O)O)c2csc(N)n2)C(=O)N1S(=O)(=O)O [Aztreonam],0.0374
3,CN(C)CCC(c1ccc(Cl)cc1)c1ccccn1 (stereo not given) [Chlorpheniramine Maleate],-0.0115
4,Oc1ccc(C2CNCCc3c2cc(O)c(O)c3Cl)cc1 (stereo not given) [Fenoldopam Mesylate],-1.62
5,CNC(=O)c1cc(Oc2ccc(NC(=O)Nc3ccc(Cl)c(C(F)(F)F)c3)cc2)ccn1 [Sorafenib Tosylate],-1.08
6,CC(=O)Nc1nnc(S(N)(=O)=O)s1 [Acetazolamide],-2.08
7,Cc1[nH]c(=O)c(C#N)cc1-c1ccncc1 [Milrinone],-0.618
8,CN1CCC(=C2c3ccccc3C=Cc3ccccc32)CC1 [Cyproheptadine hydrochloride sesquihydrate],-0.789
9,Cc1ccc(O)c([C@H](CCN(C(C)C)C(C)C)c2ccccc2)c1 [Tolterodine L-tartrate],-0.93
10,CNC(C)C1CCC(N)C(OC2C(N)CC(N)C(OC3OCC(C)(O)C(NC)C3O)C2O)O1 (stereo not given) [Gentamicin],-0.365
11,CN/C(=N\CCSCc1nc[nH]c1C)NC#N [Cimetidine],-1.02
12,CC(C)[C@@H](O)CC[C@@H](C)[C@H]1CC[C@H]2[C@@H]3CC=C4C[C@@H](O)CC[C@]4(C)[C@H]3CC[C@]12C [24(S)-hydroxycholesterol],-0.91
13,Cc1nnc(C(C)C)n1C1C[C@H]2CC[C@@H](C1)N2CC[C@H](NC(=O)C1CCC(F)(F)CC1)c1ccccc1 (stereo in doubt) [Maraviroc],0.801
14,COCCc1ccc(OCC(O)CNC(C)C)cc1 (stereo not given) [Metoprolol Tartrate],-0.751
15,C=CC(N)CCC(=O)O (stereo not given) [Vigabatrin],-0.56
16,CCN(CC)CCCC(C)Nc1c2ccc(Cl)cc2nc2ccc(OC)cc12 (stereo not given),-2.2
17,CNC(C)C1CCC(N)C(OC2C(N)CC(N)C(OC3OCC(C)(O)C(NC)C3O)C2O)O1 (stereo not given) [Gentamycin Sulfate],0.205
18,Oc1cc(O)cc(/C=C/c2ccc(O)c(O)c2)c1 [Piceatannol],-1.71
19,CNS(=O)(=O)CCc1ccc2[nH]cc(C3CCN(C)CC3)c2c1,-0.52
20,CC1=C(/C=C/C(C)=C/C=C/C(C)=C/C(=O)O)C(C)(C)CCC1 [All trans retinoic acid],-1.81

row,Compound,MALAT1 nuclear FISH intensity
1,CC(=O)NC(C)(C)C(=O)N1CCC[C@H]1C(=O)NC(C)(C)C(=O)N[C@@H](C)C(=O)NC(C)(C)C(=O)N[C@@H](C)C(=O)N[C@@H](CCC(N)=O)C(=O)NC(C)(C)C(=O)N[C@H](C(=O)NC(C)(C)C(=O)NCC(=O)N[C@@H](CC(C)C)C(=O)NC(C)(C)C(=O)N1CCC[C@H]1C(=O)N[C@H](C(=O)NC(C)(C)C(=O)NC(C)(C)C(=O)N[C@@H](CCC(=O)O)C(=O)N[C@@H](CCC(N)=O)C(=O)N[C@H](CO)Cc1ccccc1)C(C)C)C(C)C [Alamethicin],-1.85
2,COc1ccc([C@H]2Sc3ccccc3N(CCN(C)C)C(=O)[C@H]2OC(C)=O)cc1,-0.075
3,CO[C@H]1/C=C/O[C@@]2(C)Oc3c(C)c(O)c4c(O)c(c5c(nc6cc(C)ccn65)c4c3C2=O)NC(=O)/C(C)=C\C=C\[C@H](C)[C@H](O)[C@@H](C)[C@@H](O)[C@@H](C)[C@H](OC(C)=O)[C@@H]1C [Rifaximin],-0.613
4,CNCCCC1c2ccccc2C=Cc2ccccc21,-0.833
5,CCCCC[C@H](O)/C=C/C1=C(C/C=C\CCCC(=O)O)C(=O)CC1 [Prostaglandin B2],0.128
6,CC(=O)Nc1c(I)c(NC(C)=O)c(I)c(C(=O)O)c1I [Diatrizoate Meglumine],-1.47
7,C[C@@H]1C[C@H]2[C@@H]3CCC4=CC(=O)C=C[C@]4(C)[C@@]3(F)[C@@H](O)C[C@]2(C)[C@H]1C(=O)CO [Desoximetasone],1.13
8,O=C(/C=C/c1ccc(/C=C/C(=O)Nc2ccc(C3=NCCN3)cc2)cc1)Nc1ccc(C2=NCCN2)cc1 [GW4869 hydrate],-1.01
9,O=C(CCCCCCC(=O)Nc1ccccc1)NO [Vorinostat],1.38
10,CCN(CC)C(=O)N1CCN(C)CC1 [Diethylcarbamazine citrate],0.786
11,Cc1oncc1C(=O)Nc1ccc(C(F)(F)F)cc1 [Leflunomide],-0.325
12,COc1cc2ncc(-c3ccccc3)nc2cc1OC,0.694
13,COc1ccc2[nH]c([S+]([O-])Cc3ncc(C)c(OC)c3C)nc2c1 (stereo not given) [Omeprazole],0.765
14,CCOC(=O)C1=C[C@]2(CC)CCCN3CCc4c(n1c1ccccc41)[C@@H]32 [Vinpocetine],1.66
15,NS(=O)(=O)c1cc(C(=O)O)c(NCc2ccco2)cc1Cl [Furosemide],-2.05
16,OC[C@@H](O)[C@@H](O)[C@H](O)[C@@H](O)CO [Sorbitol],0.67
17,CC1COc2c(N3CCN(C)CC3)c(F)cc3c(=O)c(C(=O)O)cn1c23 (stereo not given) [Ofloxacin],-0.51
18,C=C(C)[C@@H]1CC[C@]2(C(=O)O)CC[C@]3(C)[C@H](CC[C@@H]4[C@@]5(C)CC[C@H](O)C(C)(C)[C@@H]5CC[C@]43C)[C@@H]12 [Betulinic acid],-0.261
19,Clc1ccc(COC(Cn2ccnc2)c2ccc(Cl)cc2Cl)c(Cl)c1 (stereo not given) [Miconazole],-0.412
20,OC[C@H]1O[C@H](O[C@H]2O[C@H](CO)[C@@H](O)[C@H](O)[C@H]2O)[C@H](O)[C@@H](O)[C@@H]1O [Trehalose],-1.08
